An excerpt weighted towards active compounds, which were near 19% of everything screened.
DT40 TDP1 CPT: qHTS for Inhibitors of human tyrosyl-DNA phosphodiesterase 1 (TDP1): qHTS in cells in presence of CPT; Potency, µM (series often up to 46.2 µM), without a hit: at the highest dose activity change, negative = growth inhibition, actives largely listed as inhibitors; hit rate 12% among 420,000; chicken DT40 Tdp1-/-;hTDP1 cells + 20 nM CPT, ATP luminescence, 48 h; also: potency is read from the fitted curve at half-maximal effect; % is scaled to controls: 0 for no effect and ±100 for the full control effect; nearly all actives have a fitted effect of over 55% in size
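Chicken DT40 Tdp1-/- cells stably complemented with human TDP1 were seeded at 400 cells/well in medium containing 20 nM camptothecin, exposed to pin-transferred compounds, and grown at 37 °C for at least 48 hr. Viability was read as ATP luminescence.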
IL1B secr inh: qHTS for Inhibitors of Inflammasome Signaling: IL-1-beta AlphaLISA Primary Screen. THP-1 LPS/ATP IL-1B secretion, AlphaLISA, 16 h; stronger effect = lower value. activity change, % at 57.5 µM. hit rate 4.7% among 360,000. AID 743279, 2014; in the data active = activity change below about -50%; inconclusive = mostly about -30% to -49%; also: % is scaled to controls: 0 for no effect and ±100 for the full control effect
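Secreted IL-1B measured by AlphaLISA bead assay after 16 h compound exposure of THP-1 cells; compounds (final up to 57.5 uM) added 1 h before LPS (250 ng/mL) and ATP (1.25 mM) stimulation; lower signal means less secretion.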
TGFb inhibitor: qHTS for Inhibitors of TGF-b. HepG2 CAGA-GFP TGF-b/SMAD3 reporter, GFP fluorescence, 18 h; TGF-beta stimulated, 500 pg/mL final. Potency, µM (series often up to 46.1 µM), inactives show at the top dose activity, negative = inhibition, actives largely listed as inhibitors. hit rate 1.2% among 410,000. AID 588855, 2011; also: potency is read from the fitted curve at half-maximal effect; % is scaled to controls: 0 for no effect and ±100 for the full control effect; nearly all actives have a fitted effect of over 65% in size
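Cell-based qHTS in HEPG2 carrying a CAGA-GFP Smad reporter; compounds added before 500 pg/mL final TGF-beta, 18 h incubation at 37 degrees C, GFP fluorescence quantified per cell by imaging cytometry.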
HepG2 viability: qHTS for Inhibitors of TGF-b: Cytotox Counterscreen; HepG2 CAGA-GFP viability, ATP luminescence, 18 h; Potency, µM (highest dose often 46.1 µM), inactives show at the top dose activity change, negative = cytotoxicity, hits mostly cytotoxic; hit rate 0.76% among 410,000; AID 588856, 2011; also: potency is read from the fitted curve at half-maximal effect
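HepG2 CAGA-GFP cells (1000/well, DMEM with 1% FBS) received compound, then TGF-beta at 500 pg/mL final, and were incubated 18 hours at 37 degrees C. Viability was read by CellTiter-Glo luminescence. Media-only wells were set as complete cell-killing and DMSO as no toxicity.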
TDP1 cell noCPT: qHTS for Inhibitors of human tyrosyl-DNA phosphodiesterase 1 (TDP1): qHTS in cells in absence of CPT. Potency, µM (doses to about 46.2 µM), for inactives: top-dose activity change, negative = growth inhibition, most hits filed as inhibitors. DT40 Tdp1-/- hTDP1 cells, no CPT, ATP luminescence, 48 h. hit rate 15% among 420,000. AID 686978, 2013; also: potency is read from the fitted curve at half-maximal effect; % is scaled to controls: 0 for no effect and ±100 for the full control effect; nearly all actives have a fitted effect of over 55% in size
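Readout: luminescence from CellTiter-Glo after 30 min in the dark at RT. Cells: DT40 Tdp1-/- with stable hTDP1, 400/well. Exposure: compounds alone, ≥48 hr, 37 °C.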
S-ASM inh: Inhibitors of Secretory Acid Sphingomyelinase (S-ASM): qHTS. Sphingomyelin phosphodiesterase (Homo sapiens), P17405. placental ASM, HMU-PC fluorogenic substrate, 60 min. Potency, µM (series often up to 57.5 µM), without a hit: top-dose activity change, negative = inhibition, most hits filed as inhibitors. hit rate 0.006% among 340,000; also: potency is read from the fitted curve at half-maximal effect
Target sequence (P17405 47-631 limits assumed): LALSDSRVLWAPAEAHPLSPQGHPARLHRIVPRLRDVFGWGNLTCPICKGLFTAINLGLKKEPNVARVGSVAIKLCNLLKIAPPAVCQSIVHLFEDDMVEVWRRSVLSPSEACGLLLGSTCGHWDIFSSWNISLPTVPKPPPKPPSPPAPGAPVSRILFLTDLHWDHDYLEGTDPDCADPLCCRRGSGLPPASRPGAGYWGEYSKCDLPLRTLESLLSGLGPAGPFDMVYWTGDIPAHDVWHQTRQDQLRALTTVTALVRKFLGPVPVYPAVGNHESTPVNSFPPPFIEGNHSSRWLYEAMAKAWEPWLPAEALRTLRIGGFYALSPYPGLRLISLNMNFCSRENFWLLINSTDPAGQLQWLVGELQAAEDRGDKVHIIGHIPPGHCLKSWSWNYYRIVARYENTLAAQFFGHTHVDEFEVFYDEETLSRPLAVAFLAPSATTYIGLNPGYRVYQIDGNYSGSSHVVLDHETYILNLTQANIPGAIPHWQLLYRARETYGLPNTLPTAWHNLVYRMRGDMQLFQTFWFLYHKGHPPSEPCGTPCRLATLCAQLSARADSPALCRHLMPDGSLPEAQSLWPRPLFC
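Steps: dispense placental human ASM, pin compound, wait 10 min at room temperature, add HMU-PC0 substrate at 9 uM final, incubate 60 min at 37 °C, add stop solution raising pH to 10, read fluorescence.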
An asterisk follows results filed as active; u = inconclusive; x = no result shown; [ ] = remark or other dose. Unless noted, calls follow the shape of the dose curve; as a rule, active = well fitted curve in the direction sought with a large enough effect; inconclusive = small, poorly fitted or top-dose-only effect, or another doubt; inactive = no such curve, though single readings can be large; an effect the other way counts as inactive or inconclusive.

SMILES | DT40 TDP1 CPT | IL1B secr inh | TGFb inhibitor | HepG2 viability | TDP1 cell noCPT | S-ASM inh
C=CCNC(=O)c1cn(CC)c2cc(N3CCN(C(=O)c4ccco4)CC3)c(F)cc2c1=O | 23µM* | -11 | -6% | -16% | 15µM* | -1%
CSc1ccc(/C=N/S(=O)(=O)c2ccccc2)cc1 | -1% | 12 | -7% | 5% | 1% | 1%
CCCn1nc(C(=O)Nc2ccc(S(=O)(=O)Nc3ncccn3)cc2)c2ccccc2c1=O | -26% | 24 | 1% | 11% | -13% | 3%
CCC1CCCCN1CCCNC(=O)CSc1nc2nc(C)c(Cc3ccccc3)c(C)n2n1 (stereo not given) | 0% | -67* | 17% | -10% | -14% | -3%
CCOC(=O)/C(=N\Nc1ccccc1Cl)N1CCN(C)CC1 | u | -58* | 7% | -2% | u | -2%
CCc1ccc(CN(Cc2ccco2)c2cnc(S(C)(=O)=O)nc2C(=O)Nc2cccc(C)c2)cc1 | 13µM* | x | u | -26% | 21µM* | x
COc1ccc(NS(=O)(=O)c2ccc3c(c2)CCN3C(=O)C2CC2)cc1OC | 8.2µM* | x | -7% | -17% | 5.2µM* | x
O=C(NNC1CC(c2ccccc2)=NN1C(=O)c1ccccc1)c1ccccc1 (stereo not given) | 26µM* | -7 | 0% | -30% | 23µM* | -5%
Cc1cc(C)c2c(C)nn(-c3ccccc3)c2n1 | 4% | 41 | 2% | -17% | -22% | 0%
Cc1ccc2c(c1)c1nc3ccccc3nc1n2C | u | -6 | 33% | -17% | u | -4%
Cc1ccc(-c2c(CN3CCN(c4cc(C)ccc4C)CC3)csc2C)cc1 | u | x | x | -16% | 16µM* | x
CC1CCc2sc(C(=O)Nc3ccc(C(N)=O)cc3)cc2C1 (stereo not given) | 5% | -70* | -9% | -14% | -5% | 4%
O=C(O)Cn1cc(CN2CCOCC2)c2ccccc21 | -1% | 12 | 10% | 5% | -19% | 3%
Cc1ccc(C)n1-c1ccc(C(=O)Nc2ccccc2)cc1 | u | -65* | -3% | -29% | 26µM* | 5%
O=C(CCCOc1ccccc1)N1CCN(c2ccc(F)cc2)CC1 | u | -16 | -7% | -16% | 18µM* | -2%
O=C(c1ccc2c(c1)CCC2)N1CCN(Cc2c(F)cccc2Cl)CC1 | u | -5 | -20% | -31% | u | x
Cc1cccc(N2CCN(C(=O)CCNS(=O)(=O)c3ccc4c(c3)oc(=O)n4C)CC2C)c1 (stereo not given) | u | 7 | -1% | 1% | u | 0%
O=C(Nc1ccc(Cl)cc1)Nc1cccc(C(=O)O)c1 | 4% | -6 | 1% | -3% | -7% | -4%
CCOC(=O)c1ccc(NC(=O)c2nc[nH]c2C(=O)N[C@@H](C)CO)cc1 | -1% | u | -22% | 2% | 21µM* | x
Cc1ncc2c(c1CNC(=O)/C=C/c1cccs1)CCN(C(=O)c1c(C)noc1C)C2 | 16%[9.04 µM] | x | x | x | -13% | x
CCCCOc1ccc(NC(=O)Cn2nnnc2-c2ccccc2F)cc1 | -18% | x | 0% | -19% | -21% | x
COc1ccc(C(=O)Nc2cnn(Cc3c(F)cccc3Cl)c2)cc1OC | u | 69 | 13% | 1% | -25% | -2%

Screening results deposited in PubChem by National Center for Advancing Translational Sciences (NCATS).
